This note sets out measurements from PubChem BioAssay (NCATS).

Records with an inconclusive call do not appear. Entries that show only a call come without a potency. The source made the active and inactive calls. Calls come from the whole dose curve; as a rule, active = well fitted curve in the direction sought with a large enough effect; inconclusive = small, poorly fitted or top-dose-only effect, or another doubt; inactive = no such curve, though single readings can be large; an effect the other way counts as inactive or inconclusive.

The target of test [1] is Aldehyde dehydrogenase, mitochondrial (Homo sapiens) (UniProt P05091). The test can be described thus: qHTS for Inhibitors of the Aldehyde Dehydrogenase Family (ALDH2) Primary screen (AID 2061308). Note: nearly all actives have a fitted effect of over 55% in size. To be noted: ALDH2 enzyme inhibition qHTS, 1536-well; series mostly up to 56 µM.
In test [2] the target is Retinaldehyde dehydrogenase 3 (Homo sapiens) (UniProt P47895). Kind of test: qHTS for Inhibitors of the Aldehyde Dehydrogenase Family (ALDH1A3) Primary screen (AID 2061315). To be noted: ALDH inhibition qHTS; series mostly up to 56 µM.

In the case of `COc1ccc(C2Nc3ccccc3C(=O)N2Cc2ccco2)cc1COc1c(C(C)C)cccc1C(C)C` (stereo not drawn), the Potency result in test [1] and in test [2] was “inactive” throughout.
As for `c1cncc(-c2ccc3ncnc(NCc4cccs4)c3c2)c1`, the Potency result in test [1] and in test [2] was “inactive” in each case.
For `O=C(CCc1ccccc1)Nc1ccc(S(=O)(=O)Nc2nccs2)cc1`, the Potency entry in test [1] and in test [2] was “inactive” throughout.
Turning to `Cc1ccc(OCCn2c(CCNC(=O)c3cccc(Br)c3)nc3ccccc32)cc1`, the Potency entry in test [1] and in test [2] was “inactive” throughout.
On to `CCN1CCN(C(=S)c2ccc(O)cc2)CC1`, for which the Potency result in test [1] and in test [2] was “inactive” each time.
Turning to `Cc1ccc(S(=O)(=O)Nc2ccccc2Nc2nc(-c3ccccc3)cs2)cc1`, the Potency result in test [1] and in test [2] was “inactive” in each case.
On to `O=C1c2ccccc2C(=O)N1C1CCCCC1`, for which the Potency result in test [1] and in test [2] was “inactive” throughout.
Regarding `Cc1csc(CNc2ncnc3ccc(-c4ccc(C(=O)O)o4)cc23)n1`, the Potency result in test [1] and in test [2] was “inactive” each time.
Regarding `c1nc(N2CCC(N3CCCC3)CC2)c2cc(-c3ccc4c(c3)OCO4)ccc2n1`, the Potency result in test [1] and in test [2] was “inactive” each time.
As to `O=C(NCCc1nc2ccccc2n1CCOc1ccc2cccnc2c1)C1CCCCC1`, the Potency result in test [1] and in test [2] was “inactive” throughout.
As to `Cc1cc2c(s1)c1cnn(Cc3cc(F)cc(F)c3F)c(=O)c1n2C`, the Potency result in test [1] and in test [2] was “inactive” each time.
For `COc1ccccc1C1c2c(ncn(-c3ccccc3)c2=N)Oc2ccc3ccccc3c21` (stereo not drawn), the Potency result in test [1] and in test [2] was “inactive” in each case.
Regarding `COc1cccc(NC(=S)N2CCN(c3cc(Cl)cc(Cl)c3)CC2)n1`, the Potency result in test [1] and in test [2] was “inactive” throughout.
As for `COc1ccccc1C1=Nn2c(nnc2-c2cccc(OC)c2OC)SC1`, the Potency entry in test [1] and in test [2] was “inactive” each time.
Consider `Cc1nc(N2CCOCC2)c2nc(-c3ccccc3)n(CCCN3CCCCC3C)c2n1` (stereo not drawn), for which the Potency entry in test [1] and in test [2] was “inactive” each time.
Turning to `N#Cc1ccc(-c2ccc(=O)n(CC(=O)NCCc3ccccc3)n2)cc1`, the Potency result in test [1] and in test [2] was “inactive” each time.
For `CC(C)Oc1cccc(-c2csc(N3CCC(C(N)=O)CC3)n2)c1`, the Potency entry in test [1] and in test [2] was “inactive” throughout.
For `O=C(Nc1nnc(-c2ccco2)o1)c1ccc(Br)cc1`, the Potency result in test [1] and in test [2] was “inactive” each time.
Take `O=C(Cc1nnc(-c2nc3ccccc3[nH]2)o1)Nc1cc(C(F)(F)F)ccc1Cl`: the Potency entry in test [1] and in test [2] was “inactive” each time.
`Cc1cc(-c2nc(Nc3ccc(F)c(F)c3)c3ccccc3n2)cc(C)n1`: the Potency result in test [1] and in test [2] was “inactive” in each case.
In the case of `CCOC(=O)C1CCN(C(=O)C(C)(C)NC(=O)Nc2ccc(F)c(F)c2)CC1`, the Potency result in test [1] and in test [2] was “inactive” in each case.
For the compound `CONC(=O)C[C@@H](C#N)NC(=O)[C@@H]1CCCN1C(=O)[C@@H](NC(=O)c1ccc(N)c(Cl)c1)C(C)(C)C`, the Potency result in test [1] and in test [2] was “inactive” throughout.
For `Cn1c(NC2=NC3(CCCC3)C3=C(CCCC3=O)N2)nc2ccccc21`, the Potency result in test [1] and in test [2] was “inactive” in each case.
As for `O=c1c2ccccc2nc2sc(Nc3ccc(F)cc3)nn12`, the Potency result in test [1] and in test [2] was “inactive” throughout.
Take `Cc1ccccc1C(=O)NCC(=O)OC(C(=O)Nc1cc(C(F)(F)F)ccc1Cl)c1ccccc1` (stereo not drawn): the Potency result in test [1] and in test [2] was “inactive” each time.
With `O=C(Nc1ccc(-c2ccccc2)nc1)c1cccs1`, the Potency entry in test [1] and in test [2] was “inactive” throughout.
`COc1ccc(C2=Nn3c(nnc3-c3ccccc3O)SC2)c(OC)c1`: the Potency entry in test [1] and in test [2] was “inactive” each time.
Turning to `O=C(NCCc1nc2ccccc2n1CCOc1cccc([N+](=O)[O-])c1)C1CCCCC1`, the Potency result in test [1] and in test [2] was “inactive” throughout.
Regarding `Cc1cccc(-n2cnc3cc(C(=O)N4CCC(c5ccccc5)CC4)ccc32)c1`, the Potency entry in test [1] and in test [2] was “inactive” throughout.
`Cc1ccc(Nc2nc(-c3ccncc3)nc3ccccc23)cc1F`: the Potency result in test [1] and in test [2] was “inactive” in each case.
On to `Cc1ccc(-c2cc(C(=O)NCC[S+](=O)([O-])O)c3ccccc3n2)cc1C`, for which the Potency entry in test [1] and in test [2] was “inactive” throughout.
With `Cc1ccc(OCCn2c(CCNC(=O)c3cccc4cc[nH]c34)nc3ccccc32)cc1`, the Potency entry in test [1] and in test [2] was “inactive” throughout.
For the compound `COc1cc(O)c(C(CC(=O)N2CCCC2)c2ccc3c(c2)OCO3)c(OC)c1` (stereo not drawn), the Potency entry in test [1] and in test [2] was “inactive” throughout.
On to `Cc1cc(C)nc(NC(=S)N2CC3CN(c4ccc(Cl)cc4C(F)(F)F)CC3C2)c1` (stereo not drawn), for which the Potency entry in test [1] and in test [2] was “inactive” in each case.
In the case of `Cc1cc2c(s1)c1cnn(Cc3cccc4cccnc34)c(=O)c1n2C`, the Potency result in test [1] and in test [2] was “inactive” in each case.
For `Nc1ccc(S(=O)(=O)N2CCCN(S(=O)(=O)c3ccc4c(c3)OCCO4)CC2)cc1`, the Potency entry in test [1] and in test [2] was “inactive” throughout.
For the compound `Cc1cc2c(s1)c1cnn(Cc3ccc(C(F)(F)F)cc3F)c(=O)c1n2C`, the Potency entry in test [1] and in test [2] was “inactive” each time.
`CCCn1c(C)nc2c(Nc3ccccc3)nc(C)nc21`: the Potency entry in test [1] and in test [2] was “inactive” each time.
As for `c1nc(NCC2CCCO2)c2ccc(-c3ccc4c(c3)OCO4)cc2n1` (stereo not drawn), the Potency entry in test [1] and in test [2] was “inactive” in each case.
